Records with an inconclusive call do not appear. Calls of active or inactive are those of the source. Calls follow the shape of the dose curve; as a rule, active = well fitted curve in the direction sought with a large enough effect; inconclusive = small, poorly fitted or top-dose-only effect, or effect the other way, or another doubt; inactive = no such curve, though single readings can be large or run the other way.
Each compound was assayed against Pyruvate kinase PKLR (Homo sapiens) (UniProt P30613) (assay: Secondary Concentration-Response Assay for Activators of Human Reticulocyte Pyruvate Kinase: for Probe SAR). Conditions: purified hPK-R, ATP production, Kinase-Glo luminescence; series mostly up to 57.5 µM; activity change, negative = inhibition: at the top concentration.
Description: NIH Chemical Genomics Center [NCGC]
Wael M. Rabeh, Lyudmila Nedyalkova and Hee-Wan Park [Structural Genomics Consortium, 100 College St. Toronto, Ontario, Canada]
Human pyruvate kinase reticulocyte (hPK-R) enzyme was supplied as a highly purified (>95% pure) preparation from Structural Genomics Consortium in Toronto (Ontario, Canada) and assayed for its ability to generate ATP from ADP using phosphoenolpyruvate (PEP) as a substrate. ATP generation was detected in a coupled reaction by luciferase-mediated luminescence, an ATP-dependent process. Pyruvate kinase substrates, PEP and ADP, were present in the assay at Km and approximately 10-fold below Km respectively. The enzyme was assayed at an intermediate level of activity to screen for both inhibitors and activators.
NCGC Assay Protocol Summary for R-isoform
Three uL of substrate mix (at r.t.) in assay buffer (50 mM Imidazole pH7.2, 50 mM KCl, 7 mM MgCl2, 0.01% Tween 20, 0.05% BSA) was dispensed into white solid bottom 1,536 well microtiter plates so that the final concentrations of substrates in the assay were 0.1 mM ADP and 0.5 mM PEP. 23 nL of compound were delivered by a pin tool and 1 uL of enzyme mix (final concentration of 0.1 nM) in assay buffer (4 degree Celsius) was added. Plates were incubated at room temperature for 1 hour. Two uL of detection mix (Kinase-Glo, Promega; at 4 degree Celsius protected from light) was added and luminescence read by a ViewLux (Perkin Elmer) at 1 second exposure/plate. Data were normalized to the uninhibited (row 31). Additionally, a no enzyme and 5-fold enzyme control was dispensed in row 32, split equally between the two conditions.

Pyruvate kinase PKLR (Homo sapiens), sequence (P30613 whole entry, looked up): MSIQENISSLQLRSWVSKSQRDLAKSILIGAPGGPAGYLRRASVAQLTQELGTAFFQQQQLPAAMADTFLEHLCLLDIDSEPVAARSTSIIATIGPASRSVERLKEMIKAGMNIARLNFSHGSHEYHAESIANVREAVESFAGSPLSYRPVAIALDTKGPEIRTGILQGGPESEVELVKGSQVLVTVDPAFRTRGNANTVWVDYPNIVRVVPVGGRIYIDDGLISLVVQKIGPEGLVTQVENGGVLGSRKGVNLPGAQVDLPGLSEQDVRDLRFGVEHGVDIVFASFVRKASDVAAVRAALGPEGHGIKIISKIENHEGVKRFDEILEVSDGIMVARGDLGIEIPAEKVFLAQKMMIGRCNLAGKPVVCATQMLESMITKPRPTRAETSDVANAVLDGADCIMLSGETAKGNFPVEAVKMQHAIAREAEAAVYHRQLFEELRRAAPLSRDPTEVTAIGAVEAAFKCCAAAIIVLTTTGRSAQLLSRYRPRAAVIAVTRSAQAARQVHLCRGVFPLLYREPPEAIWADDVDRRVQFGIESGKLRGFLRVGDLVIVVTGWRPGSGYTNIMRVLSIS

Activity change, negative = inhibition, inactive:
O=C1c2ccccc2C(=O)N1c1cccc2ccncc12 11.9%
COc1cccc(NS(=O)(=O)c2ccc3c(c2)CCC(=O)N3)c1 11%
CCCCN1C(=O)c2ccccc2C1=O 4.02%
CCNc1cccc(S(=O)(=O)N2CCCN(S(=O)(=O)c3ccc4c(c3)OCCO4)CC2)c1 25.1%
O=C1CCc2cc(S(=O)(=O)Nc3ccc(Cl)c(Cl)c3)ccc2N1 4.75%
Cc1ccc(C)c(SC2=N[S+](=O)([O-])c3cc(C(=O)Nc4ccc5ncccc5c4)ccc32)c1 -22.6%
O=C1CCc2cc(S(=O)(=O)Nc3ccc(F)cc3)ccc2N1 0.814%
Cc1ccc(NS(=O)(=O)c2cc3c(cc2F)NC(=O)CC3)cc1Cl 0.0219%
O=C1CCc2cc(S(=O)(=O)Nc3cc(F)cc(Cl)c3)c(F)cc2N1 -1.27%
Cc1ccc(NS(=O)(=O)c2ccc3c(c2)CCC(=O)N3)cc1F 1.93%
O=C1CCc2cc(S(=O)(=O)Nc3cccc(Br)c3)ccc2N1 -3.86%
Cc1cc(NS(=O)(=O)c2ccc3c(c2)CCC(=O)N3)ccc1Cl 6.47%
Cc1c(Cl)cccc1NS(=O)(=O)c1cc2c(cc1F)NC(=O)CC2 -6.02%
Cc1ccc(NS(=O)(=O)c2ccc3c(c2)CCC(=O)N3)cc1C 0.345%
O=C1CCc2cc(S(=O)(=O)Nc3ccccn3)ccc2N1 7.53%
O=C1CCc2cc(S(=O)(=O)Nc3cccnc3)ccc2N1 1.36%
O=C1CCc2cc(S(=O)(=O)Nc3ccc(Cl)cc3)ccc2N1 5.94%
O=C1c2ccccc2C(=O)N1Cc1cccnc1 4.78%
N#Cc1ccc(NS(=O)(=O)c2ccc3c(c2)CCC(=O)N3)cc1 0.584%
O=C1CCc2cc([S+](=O)([O-])Nc3ccc(N[S+](=O)([O-])c4ccc5c(c4)CCC(=O)N5)cc3)ccc2N1 5.29%
O=C1c2ccccc2C(=O)N1Cc1ccncc1 9.02%
Cc1ccc(C)c(OC2=NS(=O)(=O)c3ccccc32)c1 -0.194%
CN(C)c1cccc(S(=O)(=O)N2CCCN(S(=O)(=O)c3ccc4c(c3)OCCO4)CC2)c1 18.2%
O=C1CCc2cc(S(=O)(=O)Nc3cccc(-c4ccccc4)c3)ccc2N1 8.1%
O=C1CCc2cc(S(=O)(=O)Nc3ccncc3)ccc2N1 3.56%
O=C1CCc2cc(S(=O)(=O)Nc3ccc4c(c3)CCC4)ccc2N1 11%
Cc1ccc(NS(=O)(=O)c2ccc3c(c2)CCC(=O)N3)cc1 13.9%
O=C1c2ccccc2C(=O)N1c1cccc2cnccc12 4.76%
O=C1CCc2cc(S(=O)(=O)Nc3cccc(Oc4ccccc4)c3)ccc2N1 1.08%
Cc1ccccc1NS(=O)(=O)c1ccc2c(c1)CCC(=O)N2 12.2%
O=C1c2ccccc2C(=O)N1c1cncc2ccccc12 9.51%
O=C1c2ccccc2C(=O)N1c1cc(=O)c2ccccc2[nH]1 2.34%
O=C1c2ccccc2C(=O)N1c1ccc2ncccc2c1 14.8%
O=C1CCc2cc(Cl)c(S(=O)(=O)Nc3ccc(Cl)c(Cl)c3)cc2N1 -1.27%
COC(=O)c1ccc2c(c1)S(=O)(=O)N=C2Sc1cc(C)ccc1C -60.5%
O=C1c2ccccc2C(=O)N1Cc1ccccc1 8.92%
O=C1CCc2cc(S(=O)(=O)Nc3cccc4ccccc34)ccc2N1 -2.68%
O=C1CCc2cc(S(=O)(=O)Nc3ccc4c(c3)OCCO4)ccc2N1 12.4%
Cc1ccc(NS(=O)(=O)c2cc3c(cc2Cl)CCC(=O)N3)cc1Cl -0.101%
O=C1CCc2cc(S(=O)(=O)Nc3ccc(-c4ccccc4)cc3)ccc2N1 9.89%
